PubChem BioAssay AID1851 (National Center for Advancing Translational Sciences (NCATS), 2009)
In all, about 16,000 compounds went through this assay and about 2,600 (16%) were called active. Another 20% or so got no clear call; they are omitted. These entries were drawn from the full list. Unmarked numbers belong to inactive results. Calls follow the shape of the dose curve; as a rule, active = well fitted curve in the direction sought with a large enough effect; inconclusive = small, poorly fitted or top-dose-only effect, or effect the other way; inactive = no such curve, though single readings can be large or run the other way.

These compounds were tested against Cytochrome P450 2D6 (Homo sapiens) (UniProt P10635) (assay: Cytochrome panel assay with activity outcomes). Conditions: recombinant CYP, pro-luciferin dealkylation, luminescence, p450-cyp2d6; series mostly up to 57.1 µM; activity, negative = inhibition: at the top concentration.
Cytochrome P450 2D6 (Homo sapiens), sequence (P10635 whole entry, looked up): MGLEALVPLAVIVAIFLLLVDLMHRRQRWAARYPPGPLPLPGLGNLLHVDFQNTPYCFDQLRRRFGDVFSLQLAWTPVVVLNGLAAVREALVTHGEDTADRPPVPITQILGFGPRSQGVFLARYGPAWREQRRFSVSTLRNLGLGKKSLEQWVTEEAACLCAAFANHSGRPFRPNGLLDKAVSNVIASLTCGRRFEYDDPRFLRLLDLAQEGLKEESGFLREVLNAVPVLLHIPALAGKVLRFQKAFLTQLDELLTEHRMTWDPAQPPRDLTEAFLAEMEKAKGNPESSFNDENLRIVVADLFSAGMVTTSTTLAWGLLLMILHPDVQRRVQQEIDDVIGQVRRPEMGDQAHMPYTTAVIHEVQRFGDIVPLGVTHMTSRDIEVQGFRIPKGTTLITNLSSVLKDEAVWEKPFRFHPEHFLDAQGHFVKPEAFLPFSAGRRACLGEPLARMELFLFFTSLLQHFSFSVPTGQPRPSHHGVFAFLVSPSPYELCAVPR
% is scaled to controls: 0 for no effect and ±100 for the full control effect.

In order of falling activity, negative = inhibition:
1. CC(C)=NO[C@@H](C)c1cn([C@@H]2COC[C@@H]2O)nn1  14.3% [at 11.4 µM]
2. C#CCCCO/N=C1/C[C@@H](O)[C@@H](O)[C@@H]2[C@@H]3C(=O)N([C@@H](C)c4ccccc4)C(=O)[C@H]3CC[C@H]12  12% [at 11.4 µM]
3. CC(C)(Oc1ccc(-c2cccc3ccccc23)cc1)C(=O)O  11.3% [at 11.4 µM]
4. O=C(O)CCNc1ccccc1C(=O)O  3.09% [at 11.4 µM]
5. CO[C@@H]1COC(=O)[C@H]2CCCN2C(=O)[C@@H](C)COC(=O)[C@H](COCc2ccccc2)NC(=O)C/C=C\[C@H]1C  1.71% [at 11.4 µM]
6. O=C1[C@@H]2[C@H]3[C@H](O)[C@H](O)C/C(=N/OC[C@@H](O)COCc4ccco4)[C@H]3CC[C@H]2C(=O)N1c1ccc(F)cc1F  -0.021% [at 11.4 µM]
7. O=C(Cn1ccc(=O)[nH]c1=O)Nc1ccc(C(=O)O)c(O)c1  -2.13% [at 11.4 µM]
8. CC(C)=NOCc1cccc(-c2cc(-c3ccccc3)no2)c1  -6.68% [at 11.4 µM]
9. CO[C@H]1COC(=O)[C@H](C)NC(=O)C/C=C\[C@@H](C)[C@@H](NS(=O)(=O)c2ccc(C)cc2)COC(=O)[C@H](OCc2ccccc2)/C=C\[C@@H]1C  -11.2% [at 11.4 µM]

In order of falling “activity, negative = inhibition” value:
1. COc1ccc(CC(=O)Nc2ccc(-c3noc(-c4cccc(OC)c4)n3)cc2)cc1  28.9%
2. COc1ccccc1-c1c(C(F)(F)F)oc2cc(OC(=O)c3cccc([N+](=O)[O-])c3C)ccc2c1=O  20.9%
3. O=C1C2C3C=CC(CC3)C2C(=O)N1/N=C/c1ccccc1O (configuration not stated)  18.7%
4. CCC1(C)Nc2ccccc2C(=O)N1O (configuration not stated)  18.2%
5. Cc1ccc2oc(-c3cccc(NC(=S)NC(=O)/C=C/c4ccco4)c3)nc2c1  17.9%
6. COc1cc(C=O)ccc1OCCCOc1ccccc1C(=O)O  14.2%
7. Cc1cc(NC(=O)CCC(=O)N(CC2CCCO2)C(C(=O)NC2CCCC2)c2cccnc2)no1 (configuration not stated)  14%
8. CC(C)OC(=O)/C(=C\c1ccc2c(c1)c1ccccc1n2C)NC(=O)c1ccccc1  13.2%
9. Cc1oc(-c2cccs2)[n+]([O-])c1C  12.3%
10. O=C(COC(=O)COc1ccccc1)Nc1ccc(OC(F)(F)F)cc1  11.3%
11. Cc1cccc(Oc2ncnc3onc(C)c23)c1C  11.2%
12. CCOc1[nH]n(-c2ccc(Cl)cc2)c(=O)c1C=Nc1ccc(O)cc1  11.1%
13. O=C(C/C=N/OCc1ccc(F)cc1Cl)c1cnc(-c2ccccc2)s1  10.7%
14. CC1=NN(c2ccccc2)C(=O)/C1=C\c1c(C)[nH]n(-c2ccccc2)c1=O  7.79%
15. OC[C@@H]1NC[C@@H](O)[C@H]1O  7.62%
16. COCC(=O)N1CCC2(CCCN(C(=O)Nc3ccc(OC)cc3)C2)CC1  7.58%
17. CC1(C)CC(=O)c2cn3ncnc3nc2C1  5.99%
18. CN(C)S(=O)(=O)Oc1ccccc1C(=O)Nc1cccc(C(F)(F)F)c1  5.28%
19. CNc1csc(C)c(C)c1=O  5.1%
20. COCC(=O)N1CCC2(CCCN(C(=O)Nc3ccccc3)C2)CC1  3.41%
21. COc1cccc(Cn2c(=O)c(-c3ccc(Cl)cc3)nc3cnc(N4CCN(C)CC4)nc32)c1  3.1%
22. CC[C@H](NC(=O)c1c(C)c(-c2ccccc2)nc2ccccc12)c1ccccc1  2.4%
23. CC1CCN(S(=O)(=O)c2ccc3c(c2)C(=NO)c2cc(S(=O)(=O)N4CCC(C)CC4)ccc2-3)CC1  0.589%
24. COCC(=O)N1CCC2(CC1)CN(C(=O)Nc1cccc(F)c1)C2  0.536%
25. COCCN1C(=O)C(=O)/C(=C(/O)c2cccc(OC)c2)C1c1ccco1 (configuration not stated)  0.167%
26. Cc1cc(=O)[nH]c(SCC(=O)Nc2nc3c(s2)CCCC3)n1  -1.04%
27. CCC(=O)NC(NCC1CCCO1)C(Cl)(Cl)Cl (configuration not stated)  -1.46%
28. O=C1C2C3C=CC(C3)C2C(=O)N1c1ncn[nH]1 (configuration not stated)  -1.56%
29. CCn1c(=O)[nH]c2ccccc2c1=O  -1.92%
30. CC1CCN(C(=O)CN(C)S(=O)(=O)c2cccc3nsnc23)CC1  -2.18%
31. Cc1ccc(CCN2CC(C(=O)NCCN3CCOCC3)CC2=O)cc1 (configuration not stated)  -2.21%
32. COCC(=O)N1CCC2(CC1)CCN(c1ccccn1)CC2  -2.48%
33. COCCn1c(=O)cnc2cnc(Oc3ccccc3)nc21  -2.69%
34. Cc1ccccc1N1CCN(S(=O)(=O)C[C@@]23CC[C@H](C[C@H]2NC(=O)[C@@H](N)CCS(C)(=O)=O)C3(C)C)CC1  -4.72%
35. COCCCNC(=O)c1c(N)n(/N=C/c2ccccn2)c2nc3ccccc3nc12  -5.07%
36. COCC(=O)N1CCC2(CC1)CN(C(=O)Nc1ccc(OC)cc1)C2  -6.27%
37. O=C(Nc1cccc2ccccc12)/C(=C/c1ccc([N+](=O)[O-])cc1)NC(=O)c1ccccc1  -6.79%
38. O=c1cc(N2CCC(Cc3ccccc3)CC2)[nH]c(=O)n1C1CCCCC1  -6.84%
39. Cn1c2c(c(=O)n(C)c1=O)[C@@H]1c3c(ccc4ccccc34)OC[C@@H]1CO2  -7.85%
40. COc1cccc(/C=N/NC(=O)CSc2nnc(C)n2-c2ccccc2)c1O  -8.6%
41. Cc1noc(N)c1C(=O)Nc1ccc(F)cc1  -8.7%
42. Cc1ccc(CCN2CC(C(=O)NC3CCCC3)CC2=O)cc1 (configuration not stated)  -9.43%
43. C=CCn1c(SCc2ccccc2)nc2scc(-c3ccc(C)o3)c2c1=O  -9.49%
44. CC1Cc2ccccc2N1C(=O)C1CCCCN1S(=O)(=O)c1ccccc1 (configuration not stated)  -9.53%
45. Cc1ccc(-c2noc(-c3cc4ccccc4oc3=O)n2)cc1  -11.3%
46. CN(C1CCCCC1)S(=O)(=O)c1ccc(NC(=S)NC(=O)c2cccs2)cc1  -11.5%
47. O=C(c1ccccc1)c1ccc2nc(-c3ccc(NC(=O)c4ccccc4F)cc3)[nH]c2c1  -12.1%
48. CCN1CCc2nc(NC(=O)c3ccc4c(c3)OCCO4)sc2C1  -12.3%
49. COc1cccc(NC(=O)CSc2nc3ccccc3cc2Cc2ccccc2)c1  -12.4%
50. N#Cc1c(NC(=O)CCN2C(=O)c3ccccc3C2=O)oc(-c2ccccc2)c1-c1ccccc1  -12.5%
51. CCc1cccc(NC(=O)CN(C)S(=O)(=O)c2cnc[nH]2)c1  -12.6%
52. C=C(C)[C@H]1CC=C(C)/C(=N/NC(=O)CNc2ccccc2OC)C1  -13%
53. CSc1nnc(-c2sccc2OCc2ccccc2)n1C  -13.6%
54. COc1ccc2oc(=O)c(C(=O)Oc3ccc(NC(C)=O)cc3)cc2c1  -14.8%
55. O=C1C2C3C=CC(C3)C2C(=O)N1/N=C/c1cn(Cc2ccc(F)cc2)c2ccccc12 (configuration not stated)  -15.6%
56. C=CCSc1nc(NC)c2sccc2n1  -15.6%
57. Cc1cccc(NC(=S)N2CCC(N(C)CC3CCCO3)CC2)c1C (configuration not stated)  -16.1%
58. CC(C)(C)c1nc(SCC(=O)Nc2ccc3c(c2)OCCO3)c2ccccc2n1  -16.2%
59. COCC(=O)N1CCC2(CC1)CCN(c1cccc(-c3ccccc3)c1)CC2  -17.3%
60. Cc1cccc(-c2noc(-c3cc4ccccc4oc3=O)n2)c1  -19.7%
61. CC(C)COCC1CC2(CC(C)(c3csc(N)n3)OC2=O)C(=O)O1 (configuration not stated)  -21.1%
62. COC(=O)c1sc2ncccc2c1OCc1c(Cl)cccc1Cl  -22.2%
63. COc1cccc(NC(=O)C2c3cc(OC)c(OC)cc3C(=O)N(C)C2c2cccnc2)c1 (configuration not stated)  -22.7%
64. CCC(C)NS(=O)(=O)c1ccc(OCC(=O)Nc2ccc3c(c2)OCCO3)cc1 (configuration not stated)  -22.9%
65. CCS(=O)(=O)N1CCN(c2c(Cl)cccc2[N+](=O)[O-])CC1  -25.5%
66. Nc1nc(-c2cccs2)cs1  -26.4%
67. Cc1ccc(NC(=O)/C(=C\c2ccc([N+](=O)[O-])cc2)NC(=O)c2ccccc2)cc1  -28.6%

With `COC(=O)C1=C(C)NC(C)=C(C(=O)OC(C)C)[C@H]1c1cccc2nonc12` the “activity, negative = inhibition” value was 3% [at 25.6 µM].

For `Fc1cc2nc(-c3ccncc3)[nH]c2cc1F`, the AC50 was 12.6 µM (active).
For `Nc1ccc(S(=O)(=O)Nc2cnc3ccccc3n2)cc1`, the AC50 was “inactive”.
In the case of `COc1ccc(-c2noc(N(C)CC(=O)Nc3cccc(C(F)(F)F)c3)n2)cc1`, the AC50 is reported as 35.5 µM (active).
In the case of `CCOCCCN1CC(C(=O)NCCc2ccc(C)cc2)CC1=O` (configuration not stated), the AC50 is reported as 3.55 µM (active).
For `O=c1oc2ccccc2cc1-c1csc(NN=C2CCCCC2)n1`, the AC50 was 2.82 µM (active).
`CCN1CCc2nc(NC(=O)CC(c3ccccc3)c3ccccc3)sc2C1` was tested, and the AC50 was 0.316 µM (active).
With `CCOc1ccc2nc(C)cc(Nc3ccc4c(c3)OCCO4)c2c1` the AC50 was 1.58 µM (active).
With `CC1CCN(CC[C@@H]2CCCN2S(=O)(=O)c2cccc(O)c2)CC1` the AC50 was 15.8 µM (active).
In the case of `CCCCCOC(=O)c1c(N)n(CCOC)c2nc3ccccc3nc12`, the AC50 is reported as 25.1 µM (active).
In the case of `CCCCN1CCC(n2c(=O)[nH]c3ccccc32)CC1`, the AC50 is reported as 3.16 µM (active).
For `Cc1cc(-c2cccs2)nc(-n2cccc2)n1`, the AC50 was 14.1 µM (active).
For `O=C(OCC(=O)c1ccc([N+](=O)[O-])cc1)/C(=C\c1ccc(Cl)cc1)NC(=O)c1ccccc1`, the AC50 was 14.1 µM (active).
In the case of `N=c1sccn1CC(=O)Nc1cccc(Oc2ccccc2)c1`, the AC50 is reported as 1 µM (active).
`C[C@H](NCCC(c1ccccc1)c1ccccc1)c1ccccc1` was tested, and the AC50 was 0.158 µM (active).
For `C=CC(C)(C)c1[nH]c2ccccc2c1C1=C(O)C(=O)C(c2c[nH]c3c(CC=C(C)C)cccc23)=C(O)C1=O`, the AC50 was 0.00631 µM (active).
In the case of `CCCCC1(C)Nc2ccccc2-c2nc3ccccc3n21` (configuration not stated), the AC50 is reported as 20 µM (active).
`CN(CC(=O)N1CCN(c2ccccc2)CC1)S(=O)(=O)c1cnc[nH]1` was tested, and the AC50 was 14.1 µM (active).
In the case of `COCC(=O)N1CCC2(CC1)CCN(C(c1ccccc1)c1ccccc1)CC2`, the AC50 is reported as 12.6 µM (active).
In the case of `COCC(=O)N1CCC[C@@]2(CCN(C(c3ccccc3)c3ccccc3)C2)C1`, the AC50 is reported as 6.31 µM (active).
For `COCC(=O)N1CCC2(CC1)CN(C(c1ccccc1)c1ccccc1)C2`, the AC50 was 2.51 µM (active).
